The entries come from a sample that favours hits as a whole.
Tgondii IFNg = blocks Toxoplasma gondii growth in the presence of IFN-gamma; AID 1259416; activity change, negative = inhibition, % (no concentration beside the values); 3.8% of 69,000 active; Toxoplasma gondii growth in IFN-gamma-treated host cells; hits give low values; in the data active means activity change below about -70%, passing the limit was not always enough;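 further: host cells are HeLa cells infected with Toxoplasma gondii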
An asterisk follows results filed as active.

For Cc1ccccc1-c1nc2cnccn2c1NCCC(=O)N1CCC2(CC1)OCCO2 the results were Tgondii IFNg 7.
Screening COc1cc(C(=O)Nc2ccc(N3CCCCC3)c(C(F)(F)F)c2)nc(OC)n1 returned Tgondii IFNg -82*.
COCCN1C(=O)CCc2cc(NS(=O)(=O)c3ccc(CC(C)C)cc3)ccc21 was read as Tgondii IFNg -79*.
For COc1ccccc1OCc1cc(C(=O)N2CCCC(C(C)(C)O)C2)n[nH]1 (centres undefined) the results were Tgondii IFNg -5.
`Clc1cccc(CN2CCC3(COCc4cnc(-c5ccccc5)nc43)C2)c1` (centres undefined) gave Tgondii IFNg -64.
CCCN1C(=O)C2(NCCc3c2[nH]c2ccc(Cl)cc32)c2ccccc21 (centres undefined) was read as Tgondii IFNg 46.
For COc1ccc(-c2ccc(C3[C@@H]4CN(C(=O)c5ccc(F)cc5)C[C@H]3N4)cc2)cc1 (some centres undefined) the results were Tgondii IFNg 30.
For Cn1cccc1C(=O)N1CC2(CCN(C(=O)c3cccnc3)C2)C1 the results were Tgondii IFNg 6.
Screening CCN(CC)c1ncnc2c1cnn2-c1ccccc1 returned Tgondii IFNg inactive.
CSc1ccc(CN(C(=O)c2ccc(C)cc2)C2(C(=O)NCc3ccccc3)CCN(C(C)=O)CC2)cc1 was read as Tgondii IFNg 0.
For O=C(N[C@H]1CN[C@H](C(=O)NCCCn2ccnc2)C1)c1cccc(Cl)c1 the results were Tgondii IFNg 6.
Screening CCN(CC)c1ccnc(C2COCCN2)n1 (centres undefined) returned Tgondii IFNg -4.
For CCN1C(=O)CCc2cc(NC(=O)c3ccc(F)cc3)ccc21 the results were Tgondii IFNg -26.
Screening CCCCS(=O)(=O)N1CCC2(CC2C(=O)N(C)Cc2ccccn2)C1 (centres undefined) returned Tgondii IFNg 114.
`Cc1ccc(NC(=O)c2ccc(CN3CCN(C)CC3)cc2)cc1Nc1nccc(-c2cccnc2)n1` gave Tgondii IFNg -38.
CC(=O)Nc1ccc(-c2cn(Cc3ccc(Cl)cc3)nn2)cc1 was read as Tgondii IFNg 10.
Cc1cc(C)n(Cc2nc(-c3ccc(NC(=O)c4ccc(Cl)cc4)cc3)oc2C)n1 was read as Tgondii IFNg 2.
`Cc1cc(C(O)CN2CCC(O)(c3cccc(C(F)(F)F)c3)CC2)c(C)s1` (centres undefined) gave Tgondii IFNg -22.
CC[C@]1(O)CC2CN(CCc3c([nH]c4ccccc34)[C@@](C(=O)OC)(c3cc4c(cc3OC)N(C)[C@H]3[C@@](O)(C(=O)OC)[C@H](OC(C)=O)[C@]5(CC)C=CCN6CC[C@]43[C@@H]65)C2)C1 (some centres undefined) was read as Tgondii IFNg -82*.
C[C@H](O[C@H]1OCCN(Cc2n[nH]c(=O)[nH]2)[C@H]1c1ccc(F)cc1)c1cc(C(F)(F)F)cc(C(F)(F)F)c1 was read as Tgondii IFNg -72*.
For Cc1ccc(Nc2cccc3ccccc23)cc1 the results were Tgondii IFNg -119*.
For CCc1c(C)cc(C(=O)N2CCCC(O)(CN(C)C)C2)c(=O)n1C (centres undefined) the results were Tgondii IFNg 11.
For Cc1cc(C(=O)N2CC[C@@H]3Oc4ccccc4S(=O)(=O)N(CCC(C)C)[C@@H]3CC2)n[nH]1 the results were Tgondii IFNg -29.
For COCCC1CN(Cc2ccc(S(C)(=O)=O)cc2)CCO1 (centres undefined) the results were Tgondii IFNg -7.
Screening COc1ccc(NC(=O)N2C[C@@H]3N[C@H](C2)C3c2ccc(-c3ccncc3)cc2)cc1 (some centres undefined) returned Tgondii IFNg -3.
For O=C(Cn1ncc2c(N3CCN(c4ccccn4)CC3)ncnc21)NCc1ccccc1 the results were Tgondii IFNg -105*.
`CCCCCCCC(=O)O` gave Tgondii IFNg 12.
For CCC[C@H](Nc1nc(-c2ccc(NC(=O)NCC)c(OC)c2)ncc1C)c1cccnc1 the results were Tgondii IFNg -78*.
Cc1noc(CN(C)Cc2cc3cc4c(cc3[nH]c2=O)CCC4)n1 was read as Tgondii IFNg -5.
For CN(CCCc1nccn1C)Cc1cc2n(n1)CCNC2 the results were Tgondii IFNg -4.
For OC[C@H]1CCN(Cc2cnc(NCc3ccccc3)nc2)C[C@@H]1O the results were Tgondii IFNg 81.
COc1ccc(CNC(=O)c2c(O)c3cccnc3[nH]c2=O)cc1OC was read as Tgondii IFNg 117.
`FC(F)(F)c1cc(-c2ccc(-c3ccn[nH]3)o2)cc(C(F)(F)F)c1` gave Tgondii IFNg -106*.
Screening Cn1nccc1C(=O)N1CCC2(CCC(=O)N2)CC1 returned Tgondii IFNg 22.
For CN1Cc2ccccc2C2(CCN(C3CCOCC3)CC2)C1 the results were Tgondii IFNg 5.

Screening data (PubChem BioAssay)
